Measured values published in PubChem BioAssay AID1159580 (chemical genetic matrix, 2015).
About 2,000 (36%) of roughly 5,500 compounds were called active. Another 18% or so got no clear call; they are omitted. Cut-off read from the data, not from the text of the source: active = normalized growth mostly below about 0.91 (no sharp cut-off); inconclusive = no clear call, values can overlap the other calls; inactive = mostly above about 0.92. Some of the results follow.

Assay: chemical genetic growth profiling, strain panel (AID 1159580);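 note: tested at 20 µM; growth read once vehicle control cultures reached saturation at 30 °C; 1 = growth at the plate median or of vehicle wells; lower values mean less growth of the strain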
Conditions: growth OD

Measured: normalized growth

Cc1cc(C)cc(OCC2CNC(=O)O2)c1 (configuration not stated)
inactive: S. cerevisiae deletion strains, locus YJR075W, strain HOC1, stronger effect = lower value 1.01 | S. cerevisiae deletion strains, locus YKL009W, strain mrt4, stronger effect = lower value 1.02 | S. cerevisiae deletion strains, locus YKL068W, stronger effect = lower value 1.02 | S. cerevisiae deletion strains, locus YKL085W, strain MDH1 (second series), stronger effect = lower value 1.01 | S. cerevisiae deletion strains, locus YKL085W, strain MDH1, stronger effect = lower value 1.01 | S. cerevisiae deletion strains, locus YKL160W, strain elf1, stronger effect = lower value 0.973 | S. cerevisiae deletion strains, locus YKL190W, strain CNB1, stronger effect = lower value 1.01 | S. cerevisiae deletion strains, locus YKR001C, strain vps1, stronger effect = lower value 1.01 | S. cerevisiae deletion strains, locus YKR026C, strain gcn3, stronger effect = lower value 0.978 | S. cerevisiae deletion strains, locus YKR091W, strain srl3, stronger effect = lower value 0.985 | S. cerevisiae deletion strains, locus YLL001W, strain dnm1, stronger effect = lower value 0.976 | S. cerevisiae deletion strains, locus YLL026W, stronger effect = lower value 0.988 | S. cerevisiae deletion strains, locus YLL041C, strain sdh2, stronger effect = lower value 0.972 | S. cerevisiae deletion strains, locus YLR027C, strain aat2, stronger effect = lower value 0.985 | S. cerevisiae deletion strains, locus YLR039C, strain RIC1, stronger effect = lower value 1.04 | S. cerevisiae deletion strains, locus YLR058C, strain SHM2, stronger effect = lower value 1.01 | S. cerevisiae deletion strains, locus YLR102C, strain apc9, stronger effect = lower value 1.02 | S. cerevisiae deletion strains, locus YLR113W, strain HOG1, stronger effect = lower value 1.03 | S. cerevisiae deletion strains, locus YLR221C, strain rsa3, stronger effect = lower value 0.966 | S. cerevisiae deletion strains, locus YLR258W, strain gsy2, stronger effect = lower value 0.981 | S. cerevisiae deletion strains, locus YLR262C, strain YPT6 (second series), stronger effect = lower value 0.962 | S. cerevisiae deletion strains, locus YLR262C, strain YPT6, stronger effect = lower value 1.07 | S. cerevisiae deletion strains, locus YLR268W, strain sec22, stronger effect = lower value 1.01 | S. cerevisiae deletion strains, locus YLR320W, strain mms22, stronger effect = lower value 0.978 | S. cerevisiae deletion strains, locus YLR330W, strain CHS5, stronger effect = lower value 1.01 | S. cerevisiae deletion strains, locus YLR342W, strain FKS1 (second series), stronger effect = lower value 1.02 | S. cerevisiae deletion strains, locus YLR342W, strain FKS1, stronger effect = lower value 0.982 | S. cerevisiae deletion strains, locus YLR357W, strain rsc2, stronger effect = lower value 1.01 | S. cerevisiae deletion strains, locus YLR370C, strain arc18, stronger effect = lower value 0.963 | S. cerevisiae deletion strains, locus YLR371W, strain rom2, stronger effect = lower value 1.02 | S. cerevisiae deletion strains, locus YLR384C, strain iki3, stronger effect = lower value 0.973 | S. cerevisiae deletion strains, locus YLR418C, strain cdc73, stronger effect = lower value 1.02 | S. cerevisiae deletion strains, locus YML016C, strain PPZ1, stronger effect = lower value 1.01 | S. cerevisiae deletion strains, locus YML032C, strain rad52, stronger effect = lower value 1.02 | S. cerevisiae deletion strains, locus YML120C, strain ndi1, stronger effect = lower value 0.984 | S. cerevisiae deletion strains, locus YML124C, strain tub3, stronger effect = lower value 1 | S. cerevisiae deletion strains, locus YMR058W, strain fet3, stronger effect = lower value 0.95 | S. cerevisiae deletion strains, locus YMR078C, strain ctf18, stronger effect = lower value 1.02 | S. cerevisiae deletion strains, locus YMR125W, strain sto1, stronger effect = lower value 0.979 | S. cerevisiae deletion strains, locus YMR129W, stronger effect = lower value 0.984 | S. cerevisiae deletion strains, locus YMR205C, strain PFK2, stronger effect = lower value 0.97 | S. cerevisiae deletion strains, locus YMR223W, strain ubp8, stronger effect = lower value 1.02 | S. cerevisiae deletion strains, locus YMR231W, strain pep5, stronger effect = lower value 0.964 | S. cerevisiae deletion strains, locus YMR263W, strain SAP30, stronger effect = lower value 1.01 | S. cerevisiae deletion strains, locus YMR307W, strain GAS1, stronger effect = lower value 1.03 | S. cerevisiae deletion strains, locus YNL067W, strain RPL9B, stronger effect = lower value 1.02 | S. cerevisiae deletion strains, locus YNL071W, strain lat1, stronger effect = lower value 0.983 | S. cerevisiae deletion strains, locus YNL128W, strain TEP1, stronger effect = lower value 1.01 | S. cerevisiae deletion strains, locus YNL153C, strain GIM3, stronger effect = lower value 1 | S. cerevisiae deletion strains, locus YNL183C, strain NPR1, stronger effect = lower value 0.98 | S. cerevisiae deletion strains, locus YNL209W, strain ssb2, stronger effect = lower value 0.969 | S. cerevisiae deletion strains, locus YNL233W, strain BNI4, stronger effect = lower value 1 | S. cerevisiae deletion strains, locus YNL248C, strain rpa49, stronger effect = lower value 0.976 | S. cerevisiae deletion strains, locus YNL250W, strain rad50, stronger effect = lower value 1.02 | S. cerevisiae deletion strains, locus YNL271C, strain bni1, stronger effect = lower value 1.02 | S. cerevisiae deletion strains, locus YNL298W, strain CLA4, stronger effect = lower value 1.02 | S. cerevisiae deletion strains, locus YNL307C, strain MCK1, stronger effect = lower value 1.01 | S. cerevisiae deletion strains, locus YNL322C, strain KRE1 (second series), stronger effect = lower value 0.975 | S. cerevisiae deletion strains, locus YNL322C, strain KRE1, stronger effect = lower value 1.01 | S. cerevisiae deletion strains, locus YNR049C, strain mso1, stronger effect = lower value 0.983 | S. cerevisiae deletion strains, locus YNR052C, strain pop2, stronger effect = lower value 1.02 | S. cerevisiae deletion strains, locus YOL006C, strain TOP1, stronger effect = lower value 1.03 | S. cerevisiae deletion strains, locus YOL012C, strain htz1 1.42 | S. cerevisiae deletion strains, locus YOL147C, strain pex11, stronger effect = lower value 1.01 | S. cerevisiae deletion strains, locus YOR001W, strain rrp6, stronger effect = lower value 0.984 | S. cerevisiae deletion strains, locus YOR061W, strain CKA2, stronger effect = lower value 1.01 | S. cerevisiae deletion strains, locus YOR069W, strain VPS5, stronger effect = lower value 1.02 | S. cerevisiae deletion strains, locus YOR070C, strain gyp1, stronger effect = lower value 0.969 | S. cerevisiae deletion strains, locus YOR080W, strain dia2, stronger effect = lower value 0.991 | S. cerevisiae deletion strains, locus YOR083W, strain WHI5, stronger effect = lower value 0.986 | S. cerevisiae deletion strains, locus YOR106W, strain vam3, stronger effect = lower value 0.978 | S. cerevisiae deletion strains, locus YOR136W, strain idh2, stronger effect = lower value 1.01 | S. cerevisiae deletion strains, locus YOR144C, strain elg1, stronger effect = lower value 1.01 | S. cerevisiae deletion strains, locus YOR184W, strain ser1, stronger effect = lower value 1.03 | S. cerevisiae deletion strains, locus YOR231W, strain MKK1, stronger effect = lower value 1.05 | S. cerevisiae deletion strains, locus YOR265W, strain rbl2, stronger effect = lower value 0.975 | S. cerevisiae deletion strains, locus YOR270C, strain vph1, stronger effect = lower value 0.939 | S. cerevisiae deletion strains, locus YOR290C, strain snf2, stronger effect = lower value 0.982 | S. cerevisiae deletion strains, locus YOR316C, strain cot1, stronger effect = lower value 1.02 | S. cerevisiae deletion strains, locus YPL051W, strain arl3, stronger effect = lower value 0.979 | S. cerevisiae deletion strains, locus YPL055C, strain LGE1, stronger effect = lower value 1.02 | S. cerevisiae deletion strains, locus YPL078C, strain atp4, stronger effect = lower value 0.973 | S. cerevisiae deletion strains, locus YPL106C, strain sse1, stronger effect = lower value 0.969 | S. cerevisiae deletion strains, locus YPL240C, strain hsp82, stronger effect = lower value 0.979 | S. cerevisiae deletion strains, locus YPL241C, strain CIN2, stronger effect = lower value 1.01 | S. cerevisiae deletion strains, locus YPL256C, strain CLN2, stronger effect = lower value 1.1 | S. cerevisiae deletion strains, locus YPR119W, strain clb2, stronger effect = lower value 1.01 | S. cerevisiae deletion strains, locus YPR141C, strain kar3, stronger effect = lower value 1.02 | S. cerevisiae deletion strains, locus YPR163C, strain tif3, stronger effect = lower value 1.01 | S. cerevisiae deletion strains, locus YPR167C, strain met16, stronger effect = lower value 1.01 | S. cerevisiae deletion strains, strain wtn01, stronger effect = lower value 1.01 | S. cerevisiae strains, strain wild type, stronger effect = lower value 1.01
